# From the supplement of paper PMC6555819
# Experiments:
# Assay in all cases: PBM binding z-score (relative to random genomic background probes); higher = stronger binding; sequences stand for … in GC…GCGATTGACAGCGTAGAATGAAGG
# [1] = tested on: FXR:RXRa (NR concentration 270 nM, RXRa partner concentration 90 nM)
# Outline: (§1)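 Binding z-scores take random background probes as their reference. They come from custom Agilent 4×180K protein-binding microarrays incubated 1 h with ligand-free nuclear receptor dimers, with antibodies against each partner (one per run) detecting binding. Scanned fluorescence was regression-normalized.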
# [2] = tested on: LXRa:RXRa (NR concentration 270 nM, RXRa partner concentration 90 nM)
# Outline: as §1
# [3] = tested on: LXRa homodimer (NR concentration 270 nM)
# Outline: as §1
# [4] = tested on: LXRb:RXRa (NR concentration 270 nM, RXRa partner concentration 90 nM)
# Outline: as §1
# [5] = tested on: LXRb homodimer (NR concentration 270 nM)
# Outline: as §1
# [6] = tested on: PPARa:RXRa (NR concentration 270 nM, RXRa partner concentration 90 nM)
# Outline: as §1
# [7] = tested on: PPARg:RXRa (NR concentration 180 nM, RXRa partner concentration 90 nM)
# Outline: as §1
# [8] = tested on: PPARg:RXRa 270nM:90nM, anti-RXR (NR concentration 270 nM, RXRa partner concentration 90 nM)
# Outline: as §1
# [9] = tested on: PPARg:RXRa 30nM:10nM, anti-RXR (NR concentration 30 nM, RXRa partner concentration 10 nM)
# Outline: as §1
# [10] = tested on: PPARg:RXRa 90nM:30nM, anti-RXR (NR concentration 90 nM, RXRa partner concentration 30 nM)
# Outline: as §1
# [11] = tested on: PPARg:RXRa DBDmut IVT, anti-RXR (DBD mutation: RXRa K156A/R161A, NR concentration 270 nM, RXRa partner concentration 90 nM)
# Outline: as §1
# [12] = tested on: PPARg:RXRa IVT, anti-PPARg (NR concentration 270 nM, RXRa partner concentration 90 nM)
# Outline: as §1
# [13] = tested on: PPARg DBDmut:RXRa IVT, anti-PPARg (DBD mutation: PPARg1 K132A/R137A, NR concentration 270 nM, RXRa partner concentration 90 nM)
# Outline: as §1
# [14] = tested on: PPARg DBDmut IVT, anti-PPARg (DBD mutation: PPARg1 K132A/R137A, NR concentration 270 nM)
# Outline: as §1
# [15] = tested on: PPARg homodimer (NR concentration 180 nM)
# Outline: as §1
# [16] = tested on: PXR:RXRa (NR concentration 270 nM, RXRa partner concentration 90 nM)
# Outline: as §1
# [17] = tested on: PXR homodimer (NR concentration 270 nM)
# Outline: as §1
# [18] = tested on: RARa:RXR (NR concentration 270 nM, RXRa partner concentration 90 nM)
# Outline: as §1
# [19] = tested on: RARa homodimer (NR concentration 270 nM)
# Outline: as §1
# [20] = tested on: RARb:RXRa (NR concentration 270 nM, RXRa partner concentration 90 nM)
# Outline: as §1
Sequence,PBM binding z-score [1],PBM binding z-score [2],PBM binding z-score [3],PBM binding z-score [4],PBM binding z-score [5],PBM binding z-score [6],PBM binding z-score [7],PBM binding z-score [8],PBM binding z-score [9],PBM binding z-score [10],PBM binding z-score [11],PBM binding z-score [12],PBM binding z-score [13],PBM binding z-score [14],PBM binding z-score [15],PBM binding z-score [16],PBM binding z-score [17],PBM binding z-score [18],PBM binding z-score [19],PBM binding z-score [20]
GCTAGTTGGTCAGTAAAACGTCACACACCGGTCG,-0.277,-0.464,-0.383,-0.473,-0.195,-0.343,0.524,-0.186,-0.445,-0.286,0.256,0.168,0.0879,-0.472,-0.368,-0.432,-0.66,-0.372,-0.12,0.305
GCTAGTTGGTCAGTAAAAGTTCACACACCGGTCG,0.899,2.22,4.58,1.73,0.297,1.95,0.79,1.98,0.387,1.5,0.674,0.916,-0.358,0.138,2.26,3.43,3.27,2.53,1.14,2.73
TCTCTGAGGACACGAAGGTCAGAGCTTTCCAGAG,2.1,1.06,0.117,0.798,-0.338,2,0.595,2.08,2.59,2.22,1.47,1.68,0.539,-0.166,0.898,2.18,1.25,2.04,-0.145,3.29
GCATATAGGTAAGACAAGGTGAAAGTCCGATTGT,0.406,-0.0572,-0.498,-0.135,-0.674,1.06,0.917,0.84,0.112,0.746,3.48,2.15,0.16,0.225,0.496,0.219,-0.205,1.44,-0.191,0.391
ATCTCTAGGTAGGACTCAGTTCAGTGAAGAACGC,0.414,0.636,0.659,0.518,1.09,0.278,0.171,0.732,0.37,0.644,0.406,0.852,0.763,1.31,0.939,0.751,1.95,0.353,1.12,0.407
GGAACGAGGACATTCGAGTTGATAGCATGGCGAT,0.116,-0.183,-0.644,-0.72,-0.703,-0.304,0.664,-0.0182,-0.118,-0.155,0.421,0.192,-0.159,-0.578,-0.204,0.468,0.409,0.177,-0.136,0.344
ACTAGCTGGCCAAGTTTGGGTCACTCAAACAAAG,-0.286,-0.318,-0.768,0.339,-0.865,1.03,-0.347,0.0249,-0.62,-0.218,-0.306,0.303,-0.848,-0.239,-0.138,0.38,-0.487,0.811,-1.29,1.08
